The record followed here is PubChem BioAssay (NCI).

Common to all, as to test: NCI-60 one-dose screen, 48 h (100 = growth as untreated, 0 = no growth, -100 = all killed)
Assay [1] deals with HCT-15 colon. The note with it: 10 µM unless noted.
Assay [2] has as its system HT29 colon. The note with it: 10 µM unless noted.
In assay [3] the test system is SNB-75 CNS. The note with it: 10 µM unless noted.
Assay [4] has as its system SNB-19 CNS. The note with it: 10 µM unless noted.
Assay [5] concerns U251 CNS. The note with it: 10 µM unless noted.
Assay [6] has as its system PC-3 prostate. The note with it: 10 µM unless noted.
Assay [7] relates to SK-MEL-5 melanoma. Particulars: 10 µM unless noted.
Assay [8] concerns UACC-62 melanoma. The note with it: 10 µM unless noted.
The test system of assay [9] is LOX IMVI melanoma. Particulars: 10 µM unless noted.
The test system of assay [10] is SK-MEL-28 melanoma. The note with it: 10 µM unless noted.
The subject of assay [11] is SK-MEL-2 melanoma. Particulars: 10 µM unless noted.
The subject of assay [12] is EKVX NSCLC. Particulars: 10 µM.
For assay [13], the system named is SN12C renal. Particulars: 10 µM unless noted.
Assay [14] deals with TK-10 renal. Particulars: 10 µM unless noted.
The test system of assay [15] is ACHN renal. Particulars: 10 µM unless noted.
Assay [16] has as its system CAKI-1 renal. The note with it: 10 µM unless noted.
In assay [17] the test system is A498 renal. The note with it: 10 µM unless noted.
In assay [18] the test system is CCRF-CEM leukemia. The note with it: 10 µM.
Assay [19] relates to MOLT-4 leukemia. Particulars: 10 µM unless noted.
Assay [20] deals with UO-31 renal. The note with it: 10 µM unless noted.

Molecules are shown by their SMILES. About 83,000 compounds went through this panel and 20% of them were active in at least one assay; those are over-represented in the sample as a whole.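 Note: values are percent growth. 100 is the growth of untreated cells, values between 100 and 0 indicate rising inhibition; between -100 and 0 indicates cell death.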 Values without a mark were called inactive. Activity calls are given as the source filed them. Rule for the calls: active = growth percent below 10; inactive = the rest.

For `CC[n+]1c(C)ccc2cc(C)ccc21`, the growth is 94.5% in assay [1]; 108% in [2]; 83.7% in assay [3]; 92.7% in assay [4]; 93.5% in [5]; 104% in assay [6]. Moreover, the growth in assay [7] was 99.2%; in [8], 96.1%; in [9] it was 90.8%; in [10], 105%; in [11], 106%; in assay [12] it was 72.6%. Further, the growth in assay [13] is 96.8%; in [14] it was 98.1%; in [15], 106%; in [16] it was 113%; in assay [17], 96.7%; in [18], 98%. In assay [19], the growth is 89.9%.

For `O=C(O)c1ccc(Br)nc1`, the growth in assay [1] was 97.8%; in [2] it was 96.1%; in assay [3] it was 81.7%; in assay [4], 95.3%; in assay [5], 93.8%; in assay [6], 97.3%. In addition, the growth in assay [7] was 102%; in assay [8], 95.8%; in assay [9], 97.2%; in [10] it was 104%; in assay [11], 96.1%; in [12], 95.6%. The growth in [13] was 98.1%; in assay [20], 86.3%; in [14], 86.8%; in assay [15], 103%; in [18], 95.7%; in assay [19], 99.8%.

For `CC(C)(C)C(=O)OCOP(=O)(OCOC(=O)C(C)(C)C)C1CC(O)N(O)C1=O` (stereo unspecified), the growth in assay [1] was 34.7%; in assay [2] it was 6.67% (active); in assay [3] it was 51.2%; in assay [4] it was 16.1%; in [5], 6.74% (active); in [6], 58.9%. Besides, the growth is 58.4% in [7]; 9.68% (active) in assay [8]; 30.4% in [9]; 8.22% (active) in [10]; 45.9% in assay [11]; 66% in assay [12]. The growth in assay [13] was 11.6%; in [20], 18.6%; in assay [14], 63.6%; in [15] it was 42.7%; in assay [18], 4.09% (active); in assay [19] it was 24.5%.

As to `C[C@@H](c1ccc2c(c1)[nH]c1ccc(Cl)cc12)c1nc2ccccc2[nH]1`, the growth in [1] is 96%; in [2], 98%; in [3], 62.4%; in assay [4], 92%; in assay [5], 98.4%; in assay [6], 91.3%. In addition, the growth in [7] was 95.3%; in assay [8], 85.9%; in [9], 88.2%; in assay [10], 112%; in [11], 108%; in assay [12] it was 92.6%. The growth is 89.6% in assay [13]; 56.6% in assay [20]; 136% in [14]; 96.5% in assay [15]; 111% in [17]; 92.4% in assay [19].

For the molecule `CCOc1ccccc1/C=N\N=C(N/N=C/c1ccccc1OCC)N/N=C/c1ccccc1OCC`, the growth in [1] is 13.5%; in assay [2] it was -1.15% (active); in [3], 22.3%; in assay [4], 21.7%; in assay [5], 13.4%; in assay [6] it was 3.92% (active). The growth in assay [7] was -52.6% (active); in assay [8] it was 16.1%; in assay [9], 8.71% (active); in assay [10], 30.7%; in assay [11], 4.07% (active); in assay [12], 14.2%. The growth in assay [13] was 15.4%; in assay [20], -8.3% (active); in assay [14], 27.8%; in assay [15], 9.67% (active); in assay [18], 16.7%; in assay [19] it was 27.7%.

As to `CCc1c(C)c2ccc(OCC(=O)N=Nc3c(O)[nH]c4ccccc34)c(C)c2oc1=O`, the growth was -15% (active) in assay [1]; -38.6% (active) in assay [2]; 30.7% in [3]; 19.2% in assay [4]; -70.8% (active) in assay [5]; -9.58% (active) in [6]. Also, the growth is 34.2% in assay [7]; 22.8% in assay [8]; -37.8% (active) in [9]; 64.8% in assay [10]; 32.9% in assay [11]; 88.9% in assay [12]. The growth was -43% (active) in assay [13]; 64.8% in [20]; 61.3% in assay [14]; 82.2% in assay [15]; 56.9% in assay [17]; 8.66% (active) in [19].

In the case of `COC(=O)c1ccc2[nH]c(O)c(C(=Nc3ccc(N(C)C(=O)CN4CCN(C)CC4)cc3)c3cccc(OC)c3)c2c1`, the growth was 7.72% (active) in [1]; -2.16% (active) in assay [2]; -2.49% (active) in [3]; 12.7% in assay [4]; 11.7% in assay [5]; 20.3% in assay [6]. The growth is 6.71% (active) in assay [7]; 36.6% in [8]; 8.47% (active) in assay [9]; 19.5% in assay [10]; -0.0955% (active) in assay [11]; 38.7% in [12]. Moreover, the growth in assay [13] was 9.77% (active); in [14], 0.964% (active); in assay [15], 6.22% (active); in [16], 2.55% (active); in [17], -14.9% (active); in assay [18] it was 7.19% (active). For the same molecule, the growth in assay [19] is -7.42% (active).

With `CCN(CCO)CCNc1ccc(C)c2sc3cc(OC)ccc3c(=O)c12`, the growth is 41.1% in assay [1]; 33.1% in [2]; 70.9% in [3]; 67.7% in assay [4]; 54% in assay [5]; 71.2% in assay [6]. Further, the growth is 80.6% in [7]; 98.9% in assay [8]; 50.7% in assay [9]; 94.2% in [10]; 99.1% in [11]; 86.4% in [12]. For the same molecule, the growth in assay [13] was 55.9%; in [20], 49.4%; in [14], 79.3%; in assay [15], 36.8%; in assay [18], 47.9%; in assay [19], 21.7%.
